High-throughput results (PubChem BioAssay)
The sample as a whole holds a higher share of hits than the screen did.
Tgondii IFNg: blocks Toxoplasma gondii growth in the presence of IFN-gamma | Toxoplasma gondii growth in IFN-gamma-treated host cells; active compounds read low | activity change, negative = inhibition, % (no concentration beside the values) | 69,000 tested, 3.8% active; in the data active means activity change below about -70%, passing the limit was not always enough;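 further: host cells are HeLa cells infected with Toxoplasma gondii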
An asterisk follows results filed as active; i = inactive; ! = a repeat was not active.

SMILES | Tgondii IFNg
O=C(NCCc1csc(-c2ccc(Cl)cc2)n1)C1CC1 | -39
Nc1ccc(N)c(C(=O)O)c1 | -18
CCn1c(=O)c(-c2nc(-c3ccc(OCC(C)C)cc3)no2)c(O)c2ccc(F)cc21 | 15
Cc1c(-c2nnnn2-c2ccc(F)cc2)cnc2cc3c(cc12)OCO3 | 78
Cc1nccn1CCC1CCCCN1C(=O)c1cc(C(C)C)no1 (stereo not given) | -61
Cc1ccc2c(c1C)-n1cccc1C1(CCN(S(=O)(=O)c3cccc(Cl)c3)CC1)N2 | 23
CC(=O)Nc1nonc1-c1ccccc1 | 0
Cc1ccc(NC(=O)Nc2ccc(-c3nc(-c4ccccc4)co3)cc2)cc1 | 24
CC(C)(C)c1ccc(C(CC(=O)c2ccccc2)C(C#N)C#N)cc1 (stereo not given) | -65
Cn1nc(C2CCN(C(=O)CS(C)(=O)=O)CC2)n(Cc2ccccc2)c1=O | -4
CCOC(=O)C1CCC(CNC(=O)N2CCC3(CC2)c2cccn2-c2ccc(C)cc2N3CC)CC1 (stereo not given) | -10
CN(C)CC1(O)CCCN(C(=O)C2=Cc3ccccc3OC=C2)CC1 (stereo not given) | 98
Cc1nc(-c2ccc(Cl)cc2)sc1CCNC(=O)COc1ccccc1 | 44
CCN1C(=O)CCc2cc(NS(=O)(=O)c3ccc(C)c(F)c3)ccc21 | -72*
O=C(NC1CCCCC1)N1C[C@@H]2N[C@H](C1)C2c1ccc(-c2ccc(F)cc2)cc1 (stereo not given in full) | -77*!
CCCCNC(=O)CN(C)C(=O)c1cccc(-c2ccc(O)cc2)c1 | 2
CC(C)c1ccc2c(c1)CCC1C(C)(CNC(=O)NC(C)(C)C)CCCC21C (stereo not given) | -104*
Cc1ccc(CNC(=O)c2ccc3c(c2)C(c2ncn(C(C)C)n2)CN3C(=O)c2ccccc2)o1 (stereo not given) | -67
Cc1ccc(C)c(OCC(=O)N2CCC(c3nnc4n3CCCCC4)CC2)c1C | -13
Cc1ccc(NC2(C(=O)NC(C)c3nncn3C)CCCCC2)cc1C (stereo not given) | 24
CC1(C)SCC(C(=O)NCc2cccnc2Oc2ccccc2F)NC1=O (stereo not given) | 0
Cc1ccc(C)c(C(=O)N2CCn3nc(C(=O)NCCO)cc3C2)c1 | 38
COc1cc(/C=C/C2=NNC(=O)CC2)cc(OC)c1OC | -97*
O=C1CCc2cc(NC(=O)C3CCC3)ccc2N1 | 4
CCc1ccc(S(=O)(=O)N2CC3CCC2C3Oc2ccccn2)cc1 (stereo not given) | -23
SMILES | Tgondii IFNg
CS(=O)c1ccc(-c2nc(-c3ccc(F)cc3)c(-c3ccncc3)[nH]2)cc1 (stereo not given) | -90*
CC(NCCc1ccc(O)cc1)C(O)c1ccc(O)cc1 (stereo not given) | -3
CC1(C)CC(=O)c2cnc3nc(N)nn3c2C1 | -12
CN(C(=O)c1ccc(NC(=O)c2ccco2)cc1)C1CCCCC1 | 42
CCOC(=O)N1CCC(NCCS(=O)(=O)N(C)C)CC1 | -3
Cc1cc(F)ccc1NC(=O)c1c(O)c2cccnc2n(-c2cccc(F)c2)c1=O | -91*
COCCN1C(=O)CCc2cc(NS(=O)(=O)c3ccc(CC(C)C)cc3)ccc21 | -79*
O=c1[nH]c2cc3c(cc2cc1CN1CCC(F)(F)C1)CCC3 | -62
CN(C)C1CCN(C(=O)c2cccn2C)C(C(=O)O)C1 (stereo not given) | -8
O=c1cc(-c2ccc(O)c(O)c2)oc2cc(O)cc(O)c12 | 9
CC(C)(C)[S@](=O)N1Cc2cc(C(=O)NC3CCC3)nc(-c3cccc(Br)c3)c2[C@@H]1CCO | -75*
Cc1cc(C(F)(F)F)nc(CCNC(=O)c2c(O)cccc2O)n1 | -2
CCC(=O)Nc1ccc(C)cc1-c1cc(OC)c(OC)c(OC)c1 | -27
Cc1n[nH]c(C)c1C(=O)N1CCC(c2n[nH]c(=O)n2-c2ccccc2)CC1 | -51
CCCCC1=NC2(CCN(C(=O)c3cc(C)nn3CC)CC2)C(=O)N1 | 3
Cc1ccc(S(=O)(=O)N(C)C[C@H]2OCCCC[C@H](C)Oc3ccc(NC(=O)c4ccncc4)cc3C(=O)N([C@H](C)CO)C[C@@H]2C)cc1 | -8
O=C(c1ccc2c(c1)OCO2)N1CCc2c([nH]c3ccccc23)C1c1ccc(Cl)cc1 (stereo not given) | -83*
CC(CCc1ccccc1)Nc1nc(-c2ccc(Cl)cc2)nc2ccccc12 (stereo not given) | -78
CN(Cc1cnc(N2CCCC2)nc1)Cc1nc(-c2cccnc2)no1 | 7
Cc1nc(-c2ccccc2)[nH]c(=O)c1CC(=O)NCCn1ccnc1 | 10
O=C(Nc1ccc([N+](=O)[O-])cc1Cl)c1cc(Cl)ccc1O | -76*!
O=C(NCC1CCC(C(=O)NCCN2CCc3ccccc32)CC1)c1ccccc1F (stereo not given) | 11
Cc1nccn1CCC1CCN(C(=O)C2CC3(CCNCC3)CN2)CC1 (stereo not given) | 0
COc1ccc(-c2nc3c(s2)CN(S(=O)(=O)c2ccccc2C)CC3)cc1 | -115*
COc1cc(C2N3CCCN2CC3)ccc1OCc1ccccc1 (stereo not given) | 162
SMILES | Tgondii IFNg
Cc1cc(Cc2cccc(F)c2)cc(C2CCN(C(=O)c3n[nH]c4c3CCCCC4)CC2)n1 | -111*
CCOc1ccc(-c2nc(CNS(=O)(=O)c3ccc(C)c(C)c3)c(C)o2)cc1 | 154
Cc1nnsc1C(=O)N1Cc2cnn(Cc3ccc(F)cc3)c2C1 | -23
COc1cc(OC)c(NC(=O)NCC(c2cccnc2)c2cn(C)c3ccccc23)cc1Cl (stereo not given) | i
Cc1nonc1-c1csc(NC(=O)Cc2csc(-c3ccccc3)n2)n1 | -6
Cn1cc(CCNC(=O)c2cc(=O)n(C)c3ccccc23)c2cc(F)ccc21 | 34
COc1ccc(-c2cc(-c3ccc4ccccc4c3)n(C)c2-c2ccc(F)cc2)cc1 | -94*
Cc1cnn(CC(=O)Nc2cccc(CCc3ccncc3)c2)c1 | 13
COC(=O)c1c(NCCc2cccs2)c2cccc(Cl)c2[nH]c1=O | -86*
Cc1ccc(-c2ccc(=O)[nH]n2)cc1-n1cnnc1 | 8
OC1(C(F)(F)F)CC(c2nccs2)=NN1 (stereo not given) | -13
COc1ccccc1NC(=O)C(=O)NCCc1sc(-c2cccc(F)c2)nc1C | 19
O=C(c1ccc(CO)cc1)N1CCCC(CCc2cccc(C(F)(F)F)c2)C1 (stereo not given) | -31
c1ccc2c(CC3=NCCN3)cccc2c1 | -1
CCOC(=O)c1nc(Nc2ccccc2F)c2ccccc2n1 | 7
COC1CC2COCC(C1)N2Cc1cccc(F)c1 (stereo not given) | -6
Cc1ccc(C)c(NC(=O)c2nnn(Cc3nc(-c4ccc(OC(C)C)cc4)oc3C)c2C)c1 | 11
Cc1ccsc1C(=O)N1CCC2(CC1)CC(N(C)Cc1cccnc1)CO2 (stereo not given) | 47
C=CCN1C(=O)CCC12CCN(Cc1c(C)noc1C)CC2 | 9
CCn1c(=O)c(-c2nc(-c3ccc(Cl)cc3)no2)c(O)c2ccc(F)cc21 | 20
FC(F)(F)CCc1ccnc(NCc2ccc3c(c2)OCO3)n1 | -5
O=C(O)Cc1ccc(-n2cnnn2)cc1 | 6
Cc1ccc(NC(=O)c2nc(Nc3ccccc3)c3ccccc3n2)c(C)c1 | -41
O=C(Nc1ccc(Cl)cc1)Nc1ccc(Cl)c(C(F)(F)F)c1 | -77*
